# Results from PubChem BioAssay.
# This is one part of the list. Active and inactive are the calls of the source. Unless noted, how the calls were made is not given here.
# Experiments:
# [1] = Brca1-Bard1 BiLC signal decrease – luminescence, single concentration, counter-screen for Mdm2/MdmX interaction inhibitor project, confirmation (AID 504668); settings: Brca1/Bard1 bimolecular luciferase complementation counterscreen, at 8 µM, stronger effect = higher value
# [2] = target: Tumor necrosis factor receptor superfamily member 10B (Homo sapiens) (UniProt O14763); assay: viability loss of caspase-8 NB7 cells with TRAIL – with/without TRAIL, luminescence panel, confirmation (AID 651596; in the data active means activity above about 50%); settings: NB7 neuroblastoma + caspase-8, TRAIL sensitization, NB7 Caspase-8, with TRAIL, mean of runs, at 10 µM, stronger effect = higher value
# [3] = as above; settings: NB7 neuroblastoma + caspase-8, without TRAIL, NB7 Caspase-8, without TRAIL, mean of runs, at 10 µM
# [4] = target: Carboxy-terminal domain RNA polymerase II polypeptide A small phosphatase 1 (Homo sapiens) (UniProt Q9GZU7); assay: SCP1 melting temperature change from compounds – biophysical, differential scanning fluorimetry, orthogonal assay for Scp-1 inhibitor project, confirmation (AID 540329;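 active means substances whose mean melting-temperature shift, as a percentage of the reference inhibitor's shift, reaches about 5.3%, limit read from the data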;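 further: 0% = Tm of DMSO wells and 100% = Tm with sodium orthovanadate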); settings: Recombinant SCP1, Sypro Orange thermal shift Tm; at 40 µM; stronger effect = higher value
# [5] = target: Tumor necrosis factor receptor superfamily member 10B (Homo sapiens) (UniProt O14763); assay: compound enhancement of TRAIL-induced cell killing – NB7 cells plus caspase-8, luminescence, panel, dose response (AID 652002); settings: NB7 neuroblastoma +caspase-8, TRAIL sensitization, luminescence viability, NB7+Caspase-8, with TRAIL, run 1; at 12.5 µM (top of the series)
# [6] = target: Tumor necrosis factor receptor superfamily member 10B (Homo sapiens) (UniProt O14763); assay: as above; settings: NB7 neuroblastoma +caspase-8, TRAIL sensitization, luminescence viability, NB7+Caspase-8, with TRAIL, run 2; at 12.5 µM (top of the series)
# [7] = as above; settings: NB7 neuroblastoma +caspase-8, no TRAIL, compound-alone cytotoxicity counter-screen, luminescence viability, NB7+Caspase-8, run 1; at 12.5 µM (top of the series) unless noted
# [8] = as above; settings: NB7 neuroblastoma +caspase-8, no TRAIL, compound-alone cytotoxicity counter-screen, luminescence viability, NB7+Caspase-8, run 2; at 12.5 µM (top of the series) unless noted
# Chain of Tumor necrosis factor receptor superfamily member 10B (Homo sapiens) (O14763 whole entry, looked up): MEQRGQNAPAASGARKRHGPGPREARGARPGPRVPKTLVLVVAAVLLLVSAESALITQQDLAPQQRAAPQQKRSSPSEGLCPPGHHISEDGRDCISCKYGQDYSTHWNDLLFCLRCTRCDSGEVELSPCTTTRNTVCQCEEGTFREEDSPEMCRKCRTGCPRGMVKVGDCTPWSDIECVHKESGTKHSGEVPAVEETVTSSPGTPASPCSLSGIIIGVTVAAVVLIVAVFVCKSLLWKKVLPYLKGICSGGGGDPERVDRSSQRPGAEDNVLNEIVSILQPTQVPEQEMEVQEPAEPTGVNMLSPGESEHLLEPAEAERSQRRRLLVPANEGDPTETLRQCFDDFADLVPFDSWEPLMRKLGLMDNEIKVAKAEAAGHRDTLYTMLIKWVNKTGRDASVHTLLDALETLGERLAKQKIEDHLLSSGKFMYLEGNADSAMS
# Chain of Carboxy-terminal domain RNA polymerase II polypeptide A small phosphatase 1 (Homo sapiens) (Q9GZU7 76-261 limits assumed): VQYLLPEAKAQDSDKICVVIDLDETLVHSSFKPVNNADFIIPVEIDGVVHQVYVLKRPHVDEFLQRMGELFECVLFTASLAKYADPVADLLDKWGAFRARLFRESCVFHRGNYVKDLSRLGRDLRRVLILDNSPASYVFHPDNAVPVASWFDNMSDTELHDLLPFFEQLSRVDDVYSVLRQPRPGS
smiles,measurement,setting,value
O=C(Nc1ccc(OC(F)F)cc1)Nc1cccc(C(F)(F)F)c1,inhibition,[1],24.4% (active)
same,activity,[2],85.3%
same,activity,[3],69.6%
CCCCCc1cc(=O)oc2c(C(CCN3CCCCC3)c3cc(OC)c(OC)c(OC)c3)c(OC)cc(OC)c12 (centres undefined),inhibition,[1],26.6% (active)
same,activity,[2],45.4%
same,activity,[3],36.5%
CC(=O)Nc1ccc(NC2=Nc3ccccc3N3C2=Nc2c(c(C)nn2-c2ccccc2)C3c2ccccc2)cc1 (centres undefined),inhibition,[1],32.1% (active)
same,activity,[2],89.4%
same,activity,[3],73.6%
CC1CCc2c(sc3nc(C(C)(C)C)nc(N4CCN(C(=O)CCl)CC4)c23)C1 (centres undefined),inhibition,[1],34.8% (active)
same,activity,[2],98.8%
same,activity,[3],99.2%
COc1cccc(N2CCN(c3ncnc4c3cnn4-c3ccc(C)cc3C)CC2)c1,inhibition,[1],28% (active)
same,activity,[2],97.8%
same,activity,[3],96%
Cc1ccc(CCNC(=O)c2ccc3nc4ccccc4c(=O)n3c2)cc1,thermal shift relative to vanadate control,[4],-6.77% (inactive)
N#CC1(NC(=O)Cn2ncc(Cl)c(Cl)c2=O)CCCCC1,inhibition,[1],29.6% (active)
same,activity,[2],98.5%
same,activity,[3],99.2%
CCCCCc1cc(=O)oc2c(C(CCN(CC)CC)c3cc(OC)c(OC)c(OC)c3)c(OC)cc(OC)c12 (centres undefined),inhibition,[1],32% (active)
same,activity,[2],52.9%
same,activity,[3],54.7%
same,"activity, % sensitization",[5],-8.61%
same,"activity, % sensitization",[6],49.1%
same,"activity, % sensitization",[7],-1%
same,"activity, % sensitization",[8],3.69%
CCOC(=O)c1sc(NC(=O)c2cc(-c3ccccc3C)nc3ccccc23)c(C#N)c1C,inhibition,[1],32.4% (active)
same,activity,[2],54.4%
same,activity,[3],40.4%
same,"activity, % sensitization",[5],16.7%
same,"activity, % sensitization",[6],-4.14%
same,"activity, % sensitization",[7],4.11%
same,"activity, % sensitization",[8],-11.3%
O=C(c1cc2c(s1)CCC2)N1CCN(c2ccccc2)CC1,thermal shift relative to vanadate control,[4],-14.1% (inactive)
Cc1ccc(NC(=O)CSc2nc3ccc(Nc4nc(N5CCOCC5)nc(N5CCOCC5)n4)cc3s2)cc1,inhibition,[1],26.2% (active)
same,activity,[2],58.1%
same,activity,[3],40.5%
same,"activity, % sensitization",[5],-7.95%
same,"activity, % sensitization",[6],-11.3%
same,"activity, % sensitization",[7],-21% [at 6.25 µM]
same,"activity, % sensitization",[8],-31.8%
Cc1c(CCC(=O)O)c(=O)oc2cc(OCc3ccc(Br)cc3)ccc12,thermal shift relative to vanadate control,[4],-18.2% (inactive)
C[C@H](CO)N1C[C@H](C)[C@H](CN(C)C(=O)Nc2ccc(C(F)(F)F)cc2)Oc2c(NC(=O)c3ccncc3)cccc2C1=O,thermal shift relative to vanadate control,[4],1.36% (inactive)
C[n+]1ccc(C(=O)NCc2ccccc2)cc1,thermal shift relative to vanadate control,[4],-7.9% (inactive)
